The values that follow come from PubChem BioAssay (EPA / NIEHS).

Test [1] is described as follows: ATG_PBREM_CIS: Attagene CIS-FACTORIAL HepG2 Assay for human Phenobarbital-responsive Enhancer Module (PBREM) (AID 2282955). To be noted: HepG2 PBREM cis-reporter, Attagene multiplexed transcription; actives raise or lower the signal. The procedure, abridged:
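Readout: reporter mRNA, fluorescent RT-PCR fragments separated by capillary electrophoresis. System: HepG2 transiently transfected with cis-regulated reporter units. Exposure: 24 h. Analysis: bidirectional, DMSO baseline.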

The target of test [2] is Paired box protein Pax-6 (Homo sapiens) (UniProt P26367). Description: ATG_Pax6_CIS: Attagene CIS-FACTORIAL HepG2 Assay for human Paired Box 6 (PAX6) (AID 2282956). As to conditions: HepG2 CIS-FACTORIAL PAX6 reporter transcription, RNA readout; actives raise or lower the signal. The procedure, abridged: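 Multiplexed cis-reporter HepG2 system; 24 h treatment; reporter mRNA read by RT-PCR/CE fluorescence; bidirectional fit vs DMSO.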

Test [3] is described as follows: ATG_PXRE_CIS: Attagene CIS-FACTORIAL HepG2 Assay for human Pregnane X Receptor Element (PXRE) (AID 2282957). To be noted: HepG2 Attagene CIS-FACTORIAL PXRE reporter, mRNA; actives raise or lower the signal. The procedure, abridged:
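Transfect HepG2 with MRTUs (cis promoter elements); dose chemical, incubate 24 h; isolate RNA, RT with oligo(dT), PCR, 6-FAM label, HpaI cut, CE. Gain/loss fit vs DMSO.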

Test [4] in a line: ATG_PPRE_CIS: Attagene CIS-FACTORIAL HepG2 Assay for human Peroxisome Proliferator-activated Response Element (PPRE) (AID 2282958). To be noted: HepG2 PPRE cis-element reporter, Attagene transcription factor profiling; actives raise or lower the signal. A digest of the protocol:
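After human HepG2 hepatoma cells were transiently transfected with cis-promoter reporter constructs, they were exposed to test chemicals for 24 hours. Reporter RNA was then reverse-transcribed, PCR-amplified, FAM-labeled, HpaI-digested and quantified by capillary electrophoresis.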

Test [5] can be described thus: ATG_RORE_CIS: Attagene CIS-FACTORIAL HepG2 Assay for human RAR-related Orphan Receptor Element (RORE) (AID 2282959). To be noted: HepG2 Attagene cis-factorial RORE reporter, mRNA; actives raise or lower the signal. A digest of the protocol:
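Measured here: transcript induction of a cis-regulated reporter in HepG2 cells transiently transfected via FuGene 6. After 24 h, RNA was processed by RT-PCR and fluorescent capillary electrophoresis; DMSO defined baseline activity.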

The nature of test [6]: ATG_Sox_CIS: Attagene CIS-FACTORIAL HepG2 Assay for human SRY-box transcription factor (SOX) (AID 2282960). To be noted: HepG2 Attagene cis-factorial SOX reporter, mRNA; actives raise or lower the signal. A digest of the protocol:
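Using transiently transfected HepG2 cells, reporter transcription driven by cis elements was assessed 24 h after dosing. Signal was fluorescence of capillary-separated RT-PCR products, with DMSO defining baseline activity.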

The target of test [7] is Transcription factor Sp1 (Homo sapiens) (UniProt P08047). Put plainly: ATG_Sp1_CIS: Attagene CIS-FACTORIAL HepG2 Assay for human Specificity Protein 1 (Sp1) (AID 2282961). To be noted: HepG2 Sp1 cis-reporter transcription, actives raise or lower the signal. The procedure, abridged:
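After transient transfection of HepG2 cells with cis-promoter reporter units and 24 h chemical treatment, reporter transcripts were quantified by RT-PCR and capillary electrophoresis fluorescence. Gain- and loss-of-signal fitted against DMSO.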

Test [8] is described as follows: ATG_SREBP_CIS: Attagene CIS-FACTORIAL HepG2 Assay for human Sterol Regulatory Element Binding (SREBP) (AID 2282962). As to conditions: HepG2 Attagene cis-factorial SREBP reporter, mRNA; actives raise or lower the signal. A digest of the protocol:
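mRNA induction of transfected cis-promoter reporters in HepG2 cells, 24 h post-dose. Detection: RT-PCR with 6-FAM-labelled products, HpaI digest, capillary electrophoresis. DMSO served as negative control and baseline.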

Test [9] concerns the target Signal transducer and activator of transcription 3 (Homo sapiens) (UniProt P40763). Put plainly: ATG_STAT3_CIS: Attagene CIS-FACTORIAL HepG2 Assay for human Signal Transducer and Activator of Transcription 3 (STAT3) (AID 2282963). As to conditions: HepG2, Attagene cis-factorial STAT3 reporter transcription; actives raise or lower the signal. A digest of the protocol:
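Endogenous STAT3-responsive cis-element activity was read in transiently transfected HepG2 cells after 24 h treatment. Reporter transcripts were quantified via RT-PCR and capillary electrophoresis, with DMSO as negative control and bidirectional curve fitting.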

Test [10] is described as follows: ATG_TCF_b_cat_CIS: Attagene CIS-FACTORIAL HepG2 Assay for human T-Cell-Factor with beta-catenin (TCF/b-cat) (AID 2282965). As to conditions: HepG2 TCF/beta-catenin cis-reporter transcription, actives raise or lower the signal. The procedure, abridged:
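Endogenous TCF/LEF activity read as reporter transcript level via RT-PCR and capillary electrophoresis fluorescence in transfected HepG2, 24 h exposure; gain or loss of signal fitted against DMSO controls.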

A short description of test [11]: ATG_TAL_CIS: Attagene CIS-FACTORIAL HepG2 Assay for human TAL Basal Promoter (AID 2282966).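 Also: background control endpoint measuring basal TAL promoter reporter mRNA not a specific factor.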 To be noted: HepG2 Attagene cis-factorial TAL promoter reporter; actives raise or lower the signal. The procedure, abridged: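 Fluorescence of labelled reporter cDNA fragments, resolved by capillary electrophoresis, gave the readout. Human HepG2 liver cells carried transiently transfected cis-element reporter units and were treated for 24 hours; activity was fitted bidirectionally against DMSO.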

A short description of test [12]: ATG_TGFb_CIS: Attagene CIS-FACTORIAL HepG2 Assay for human Transforming Growth Factor (TGF) (AID 2282967). As to conditions: HepG2 Attagene CIS TGFb reporter, mRNA transcription; actives raise or lower the signal. A digest of the protocol:
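Cells were dosed for 24 hours, after which total RNA was reverse-transcribed and reporter sequences amplified, labeled and sized by capillary electrophoresis. Activity was fitted in both directions against DMSO.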

Test [13] can be described thus: ATG_VDRE_CIS: Attagene CIS-FACTORIAL HepG2 Assay for human Vitamin D Receptor Element (VDRE) (AID 2282968). As to conditions: HepG2 VDRE cis-reporter transcription, actives raise or lower the signal. A digest of the protocol: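 Reporter mRNA induction, quantified by capillary electrophoresis of fluorescently labelled RT-PCR products, was read 24 h after dosing HepG2 cells carrying transiently transfected cis-regulated reporter units; gain or loss relative to DMSO.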

For test [14], the target named is Nuclear receptor subfamily 1 group I member 3 (Homo sapiens) (UniProt Q14994). Description: ATG_CAR_TRANS: Attagene TRANS-FACTORIAL HepG2 Assay for human Constitutive Androstane Receptor (CAR) (AID 2282969; active = hit-call score of the fitted dose curve at least 0.9, where 1 is the maximum;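 also: activators raise reporter mRNA above DMSO so AC50 marks induction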). As to conditions: HepG2 Attagene TRANS-FACTORIAL CAR reporter. A digest of the protocol:
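Readout is reporter mRNA induction, quantified by fluorescent primer extension and capillary electrophoresis after RT-PCR. Cells were HepG2 transiently carrying chimeric NR-Gal4 constructs with GAL4-UAS reporters, treated for 24 h; activity scored upward from DMSO.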

Test [15] has as its target Estrogen receptor (Homo sapiens) (UniProt P03372). Description: ATG_ERa_TRANS: Attagene TRANS-FACTORIAL HepG2 Assay for human Estrogen Receptor alpha (ERa) (AID 2282970; active = hit-call score of the fitted dose curve at least 0.9, where 1 is the maximum). As to conditions: HepG2 Attagene TRANS ERa GAL4 reporter, mRNA. The procedure, abridged: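 Human liver HepG2, transient transfection of multiple GAL4-UAS reporter units; TRANS format (exogenous NR-Gal4 chimera). 24 h dosing. Readout: reporter mRNA, RT-PCR, 6-FAM primer extension, HpaI digest, capillary electrophoresis. Positive direction vs DMSO.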

The target in test [16] is X-box-binding protein 1 (Homo sapiens) (UniProt P17861). Description: ATG_Xbp1_CIS: Attagene CIS-FACTORIAL HepG2 Assay for human X-box Binding Protein 1 (XBP1) (AID 2282972). As to conditions: HepG2 XBP1 cis-element reporter, Attagene multiplex; actives raise or lower the signal. The procedure, abridged:
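Fluorescence-labelled cDNA fragments from reporter transcripts, separated by capillary electrophoresis, give the signal. Source: HepG2 cells transfected with promoter-driven reporter units, harvested 24 h post-dose. DMSO served as reference for bidirectional curve fitting.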

A short description of test [17]: ATG_GAL4_TRANS: Attagene TRANS-FACTORIAL HepG2 Assay for GAL4 (Internal Marker) (AID 2282976; active = hit-call score of the fitted dose curve at least 0.9, where 1 is the maximum). As to conditions: HepG2 Attagene TRANS GAL4 internal marker reporter. A digest of the protocol:
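First, HepG2 cells were transfected with reporter units under GAL4-UAS control. Next, they were treated with chemical for 24 h. Finally, RNA was reverse-transcribed, PCR-amplified, FAM-labelled and resolved by capillary electrophoresis, with induction scored against DMSO.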

Test [18] in a line: ATG_M_19_TRANS: Attagene TRANS-FACTORIAL HepG2 Assay for M19 Transcription Factor (Internal Marker) (AID 2282974; active = hit-call score of the fitted dose curve at least 0.9, where 1 is the maximum). As to conditions: HepG2 Attagene TRANS-FACTORIAL M19 internal marker reporter. The procedure, abridged: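 Gain-of-signal in reporter mRNA, relative to DMSO, was scored from capillary electrophoresis fluorescence. HepG2 cells carried transiently transfected multiple reporter transcription units and were incubated with test chemicals for 24 h.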

Test [19] is described as follows: ATG_TA_CIS: Attagene CIS-FACTORIAL HepG2 Assay for human TA Basal Promoter (AID 2282964). As to conditions: HepG2 Attagene CIS-factorial TA basal promoter reporter; actives raise or lower the signal. The procedure, abridged:
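Steps: transfect HepG2 with MRTUs; dose 24 h; isolate RNA, DNase-treat, reverse-transcribe; PCR and FAM-label reporter cDNA; digest with HpaI 2h at 37 C; run capillary electrophoresis. Activity fitted both directions against DMSO.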

Each structure is given as a SMILES string. Inconclusive results are not listed. The source made the active and inactive calls. The calls were made as follows, unless noted: active = hit-call score of the fitted dose curve at least 0.9, where 1 is the maximum; inactive = score below 0.9.

Chain of Signal transducer and activator of transcription 3 (Homo sapiens) (P40763 whole entry, looked up): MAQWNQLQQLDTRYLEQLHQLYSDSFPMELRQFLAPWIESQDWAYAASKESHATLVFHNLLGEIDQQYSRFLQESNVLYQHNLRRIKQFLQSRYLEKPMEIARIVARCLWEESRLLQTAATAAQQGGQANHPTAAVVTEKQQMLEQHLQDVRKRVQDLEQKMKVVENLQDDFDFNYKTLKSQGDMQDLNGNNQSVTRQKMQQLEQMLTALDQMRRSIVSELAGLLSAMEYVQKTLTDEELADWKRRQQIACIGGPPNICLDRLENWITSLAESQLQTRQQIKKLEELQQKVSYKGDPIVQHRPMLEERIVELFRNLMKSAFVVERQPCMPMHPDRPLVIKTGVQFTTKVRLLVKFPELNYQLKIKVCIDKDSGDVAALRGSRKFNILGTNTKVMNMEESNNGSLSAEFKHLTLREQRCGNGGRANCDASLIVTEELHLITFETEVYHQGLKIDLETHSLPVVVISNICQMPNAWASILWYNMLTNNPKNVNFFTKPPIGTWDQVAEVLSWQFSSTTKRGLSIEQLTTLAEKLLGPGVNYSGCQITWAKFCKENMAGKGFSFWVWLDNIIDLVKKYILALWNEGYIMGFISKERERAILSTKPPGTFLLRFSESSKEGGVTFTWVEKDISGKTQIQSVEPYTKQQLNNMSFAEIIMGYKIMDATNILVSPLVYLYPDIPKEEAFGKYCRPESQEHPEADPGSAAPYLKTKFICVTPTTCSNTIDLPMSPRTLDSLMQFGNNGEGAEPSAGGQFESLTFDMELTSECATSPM
Chain of X-box-binding protein 1 (Homo sapiens) (P17861 whole entry, looked up, the tested form may be a part): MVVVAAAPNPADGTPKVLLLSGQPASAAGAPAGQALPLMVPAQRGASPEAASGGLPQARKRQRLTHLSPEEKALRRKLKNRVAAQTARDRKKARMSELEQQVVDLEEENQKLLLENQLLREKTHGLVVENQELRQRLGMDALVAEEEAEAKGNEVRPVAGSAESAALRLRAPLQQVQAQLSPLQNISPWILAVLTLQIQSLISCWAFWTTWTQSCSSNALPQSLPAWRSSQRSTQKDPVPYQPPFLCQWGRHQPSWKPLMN
Chain of Paired box protein Pax-6 (Homo sapiens) (P26367 whole entry, looked up): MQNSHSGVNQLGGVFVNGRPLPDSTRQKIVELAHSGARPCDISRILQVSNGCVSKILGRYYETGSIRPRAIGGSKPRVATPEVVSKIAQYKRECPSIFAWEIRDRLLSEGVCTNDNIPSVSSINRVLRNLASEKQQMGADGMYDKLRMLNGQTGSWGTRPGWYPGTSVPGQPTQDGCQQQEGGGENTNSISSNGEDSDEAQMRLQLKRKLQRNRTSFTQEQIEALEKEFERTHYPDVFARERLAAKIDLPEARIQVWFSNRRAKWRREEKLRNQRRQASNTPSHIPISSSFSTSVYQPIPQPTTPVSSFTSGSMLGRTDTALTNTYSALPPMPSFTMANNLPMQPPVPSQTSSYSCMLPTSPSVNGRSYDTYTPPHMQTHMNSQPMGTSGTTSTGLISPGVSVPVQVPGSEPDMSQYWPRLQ
Chain of Estrogen receptor (Homo sapiens) (P03372 whole entry, looked up, the tested form may be a part): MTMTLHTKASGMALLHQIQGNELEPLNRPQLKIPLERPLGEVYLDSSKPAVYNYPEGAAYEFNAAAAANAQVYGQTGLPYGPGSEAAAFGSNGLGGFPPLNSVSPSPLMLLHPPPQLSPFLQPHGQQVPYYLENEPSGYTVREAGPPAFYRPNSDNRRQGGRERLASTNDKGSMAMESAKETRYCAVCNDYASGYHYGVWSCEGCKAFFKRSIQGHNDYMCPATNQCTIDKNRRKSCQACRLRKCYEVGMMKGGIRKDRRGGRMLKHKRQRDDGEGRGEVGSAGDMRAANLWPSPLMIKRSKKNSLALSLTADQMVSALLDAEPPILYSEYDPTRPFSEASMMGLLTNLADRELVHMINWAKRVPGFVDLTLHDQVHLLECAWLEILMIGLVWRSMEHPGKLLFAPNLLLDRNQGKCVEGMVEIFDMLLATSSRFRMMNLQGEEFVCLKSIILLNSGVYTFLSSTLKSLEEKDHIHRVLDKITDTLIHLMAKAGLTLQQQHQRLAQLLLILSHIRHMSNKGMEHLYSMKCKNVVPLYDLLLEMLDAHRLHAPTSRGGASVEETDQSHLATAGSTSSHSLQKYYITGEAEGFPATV
Chain of Transcription factor Sp1 (Homo sapiens) (P08047 whole entry, looked up): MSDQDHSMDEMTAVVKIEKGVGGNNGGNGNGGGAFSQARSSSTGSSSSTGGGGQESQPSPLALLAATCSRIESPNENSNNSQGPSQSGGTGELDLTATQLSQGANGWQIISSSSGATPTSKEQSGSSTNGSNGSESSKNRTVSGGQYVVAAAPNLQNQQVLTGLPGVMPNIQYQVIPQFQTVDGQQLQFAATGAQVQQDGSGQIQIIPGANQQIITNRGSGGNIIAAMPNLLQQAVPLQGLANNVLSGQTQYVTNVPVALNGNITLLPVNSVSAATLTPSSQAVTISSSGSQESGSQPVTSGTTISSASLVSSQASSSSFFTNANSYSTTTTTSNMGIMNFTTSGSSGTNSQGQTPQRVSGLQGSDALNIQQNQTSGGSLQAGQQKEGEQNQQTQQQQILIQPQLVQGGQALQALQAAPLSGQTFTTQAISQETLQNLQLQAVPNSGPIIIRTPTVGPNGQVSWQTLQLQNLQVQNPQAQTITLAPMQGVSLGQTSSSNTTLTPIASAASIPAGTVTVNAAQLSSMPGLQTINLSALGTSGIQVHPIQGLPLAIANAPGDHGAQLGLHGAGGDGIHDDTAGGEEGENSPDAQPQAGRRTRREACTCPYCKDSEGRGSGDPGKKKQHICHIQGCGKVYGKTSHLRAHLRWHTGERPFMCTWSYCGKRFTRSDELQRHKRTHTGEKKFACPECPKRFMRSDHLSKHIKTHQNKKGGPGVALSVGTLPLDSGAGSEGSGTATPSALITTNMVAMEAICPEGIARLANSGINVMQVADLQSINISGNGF
Chain of Nuclear receptor subfamily 1 group I member 3 (Homo sapiens) (Q14994 whole entry, looked up, the tested form may be a part): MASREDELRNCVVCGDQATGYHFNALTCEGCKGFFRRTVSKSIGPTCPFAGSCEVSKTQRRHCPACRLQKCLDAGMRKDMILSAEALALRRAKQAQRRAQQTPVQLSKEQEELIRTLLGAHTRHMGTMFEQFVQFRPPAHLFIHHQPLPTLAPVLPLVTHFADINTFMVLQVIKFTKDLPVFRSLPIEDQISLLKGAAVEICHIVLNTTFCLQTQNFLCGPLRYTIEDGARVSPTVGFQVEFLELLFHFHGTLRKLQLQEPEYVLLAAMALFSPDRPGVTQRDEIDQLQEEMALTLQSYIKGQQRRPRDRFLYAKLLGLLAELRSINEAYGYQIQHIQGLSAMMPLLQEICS

As to `O=S(=O)(O)c1ccc(Cl)cc1`, the result in test [1], in [2], in test [3], in test [4], in test [5] and in [6] was inactive. Further, the compound was called inactive in test [7], in test [8], in [9], in test [10], in test [11] and in [12]. In addition, the call in [13], in [14], in test [15], in test [16] and in [17] was inactive.
With `Cc1cccc(C)n1`, the result in test [1], in test [2], in [3], in test [4], in [5] and in test [6] was inactive. Also, the call in test [7], in test [8], in [9], in [11], in test [12] and in test [13] was inactive. The outcome in test [16], in [18] and in test [17] was inactive.
As a reminder, the AC50 is the midpoint of the concentration-response curve, whichever way the signal moves. Consider `NS(=O)(=O)C(F)(F)C(F)(F)C(F)(F)C(F)(F)C(F)(F)C(F)(F)F`, for which the result in test [1], in test [5], in test [6], in test [7], in [8] and in [9] was inactive. Besides, the compound was called inactive in test [11], in [14] and in [16]. Besides, the AC50 in test [3] is 41 µM (active); in [4], 50.2 µM (active); in test [12], 54.4 µM (active); in [15] it was 13.9 µM (active).
As for `CO[Si](C)(CCC(F)(F)C(F)(F)C(F)(F)C(F)(F)C(F)(F)C(F)(F)F)OC`, the result in [1], in [2], in test [3], in test [4], in test [6] and in test [7] was inactive. Also, the call in test [8], in test [9], in [19], in test [11], in test [12] and in test [15] was inactive. The call in [16] and in [18] was inactive.
With `CCN(CCO)S(=O)(=O)C(F)(F)C(F)(F)C(F)(F)C(F)(F)C(F)(F)C(F)(F)C(F)(F)C(F)(F)F`, the result in [1], in test [4], in [5], in test [6], in [7] and in test [8] was inactive. For the same compound, the call in [9], in [19], in test [11], in test [12] and in test [15] was inactive. Also, the AC50 in test [3] is 9.56 µM (active); in test [16], 29.8 µM (active).
